Here are results for eight molecules from PubChem BioAssay (NCATS).

Results filed as inconclusive are left out. A number with no mark means an inactive call. Active and inactive are the calls of the source. Calls come from the whole dose curve; as a rule, active = well fitted curve in the direction sought with a large enough effect; inconclusive = small, poorly fitted or top-dose-only effect, or another doubt; inactive = no such curve, though single readings can be large; an effect the other way counts as inactive or inconclusive.

The nature of experiment [1]: qHTS of pediatric cancer cell lines to identify multiple opportunities for drug repurposing: Primary screen for SK-N-SH cells (AID 1347098). Note: nearly all actives have a fitted effect of over 65% in size. Note: potency is the fitted concentration of half-maximal effect. As to conditions: SK-N-SH viability, CellTiter-Glo luminescence, 48 h; series mostly up to 57 µM. In a few lines: (§1)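 Cells (500-1,000/well) rested 5 h, then received compounds for 48 h; metabolically active cells were measured by CellTiter-Glo luminescence. Final concentrations spanned up to 46 µM (MIPE, 11-point) or 0.59 nM-46 µM (NPC, 8-point) in primary screens, 11-point in follow-ups.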
For orientation: qHTS replaces the single test concentration by a dilution series.

Experiment [2] in a line: qHTS of pediatric cancer cell lines to identify multiple opportunities for drug repurposing: Primary screen for NB1643 cells (AID 1347099). Note: nearly all actives have a fitted effect of over 50% in size. Note: potency is the fitted concentration of half-maximal effect. The conditions noted are these: NB1643 neuroblastoma viability, CellTiter-Glo luminescence, 48 h; series mostly up to 46 µM. The procedure, abridged:
(§2)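 Phenotypic viability qHTS, 48 h compound exposure, CellTiter-Glo luminescence read-out; multi-concentration dosing so that potency and efficacy derive directly from the primary screen's curves.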

Experiment [3] can be described thus: qHTS of pediatric cancer cell lines to identify multiple opportunities for drug repurposing: Primary screen for LAN-5 cells (AID 1347100). Note: potency is the fitted concentration of half-maximal effect. As to conditions: LAN-5 neuroblastoma viability, CellTiter-Glo luminescence, 48 h; series mostly up to 46 µM. The procedure, abridged:
(§3)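 Viability after 48 h compound treatment at 37C, 500-1,000 cells/well, read as ATP luminescence with CellTiter-Glo. Primary screens used 11-point (MIPE, 0.78 nM-46 µM) or 8-point (NPC, 0.59 nM-46 µM) final concentrations; follow-up screens used 11-point dilutions.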

Experiment [4] can be described thus: qHTS of pediatric cancer cell lines to identify multiple opportunities for drug repurposing: Primary screen for BT-12 cells (AID 1347101). Note: nearly all actives have a fitted effect of over 25% in size. Note: potency is the fitted concentration of half-maximal effect. The conditions noted are these: BT-12 viability, CellTiter-Glo luminescence, 48 h; series mostly up to 57.3 µM. In a few lines:
as §1

Experiment [5] can be described thus: qHTS of pediatric cancer cell lines to identify multiple opportunities for drug repurposing: Primary screen for Rh18 cells (AID 1347102). Note: nearly all actives have a fitted effect of over 65% in size. Note: potency is the fitted concentration of half-maximal effect. The conditions noted are these: Rh18 rhabdomyosarcoma viability, CellTiter-Glo luminescence, 48 h; series mostly up to 46 µM. In a few lines:
as §3

Experiment [6] can be described thus: qHTS of pediatric cancer cell lines to identify multiple opportunities for drug repurposing: Primary screen for RD cells (AID 1347104). Note: nearly all actives have a fitted effect of over 55% in size. Note: potency is the fitted concentration of half-maximal effect. The conditions noted are these: RD rhabdomyosarcoma viability, CellTiter-Glo luminescence, 48 h; series mostly up to 46 µM. In a few lines: as §2
The nature of experiment [7]: qHTS of pediatric cancer cell lines to identify multiple opportunities for drug repurposing: Primary screen for MG 63 (6-TG R) cells (AID 1347105). Note: nearly all actives have a fitted effect of over 50% in size. Note: potency is the fitted concentration of half-maximal effect. As to conditions: MG 63 (6-TG R) viability, CellTiter-Glo, 48 h; series mostly up to 46 µM. In a few lines:
as §2

Experiment [8] can be described thus: qHTS of pediatric cancer cell lines to identify multiple opportunities for drug repurposing: Primary screen for control Hh wild type fibroblast cells (AID 1347106).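 Note: a drop in luminescence marks cytotoxicity and a rise apparent proliferation; nearly all actives have a fitted effect of over 55% in size.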 As to conditions: Hh wild-type fibroblast viability, CellTiter-Glo luminescence, 48 h; series mostly up to 46 µM. In a few lines: as §3
Experiment [9] can be described thus: qHTS of pediatric cancer cell lines to identify multiple opportunities for drug repurposing: Primary screen for Rh30 cells (AID 1347107). Note: nearly all actives have a fitted effect of over 75% in size. Note: potency is the fitted concentration of half-maximal effect. The conditions noted are these: Rh30 rhabdomyosarcoma viability, CellTiter-Glo luminescence, 48 h; series mostly up to 46 µM. The procedure, abridged:
as §3

Experiment [10] is described as follows: qHTS of pediatric cancer cell lines to identify multiple opportunities for drug repurposing: Primary screen for Rh41 cells (AID 1347108). Note: nearly all actives have a fitted effect of over 70% in size. Note: potency is the fitted concentration of half-maximal effect. The conditions noted are these: Rh41 rhabdomyosarcoma viability, CellTiter-Glo luminescence, 48 h; series mostly up to 46 µM. In a few lines:
as §2

Experiment [11] is described as follows: qHTS of pediatric cancer cell lines to identify multiple opportunities for drug repurposing: Primary screen for Saos-2 cells (AID 1347097). Note: nearly all actives have a fitted effect of over 40% in size. Note: potency is the fitted concentration of half-maximal effect. As to conditions: Saos-2 viability, CellTiter-Glo ATP luminescence, 48 h; series mostly up to 46 µM. The procedure, abridged:
as §2

The nature of experiment [12]: qHTS of pediatric cancer cell lines to identify multiple opportunities for drug repurposing: Primary screen for OHS-50 cells (AID 1347103). Note: nearly all actives have a fitted effect of over 40% in size. Note: potency is the fitted concentration of half-maximal effect. As to conditions: OHS-50 osteosarcoma viability, CellTiter-Glo luminescence, 48 h; series mostly up to 57.3 µM. In a few lines: as §1
A short description of experiment [13]: qHTS of pediatric cancer cell lines to identify multiple opportunities for drug repurposing: Confirmatory screen for NB1643 cells (AID 1347109). Note: potency is the fitted concentration of half-maximal effect; nearly all actives have a fitted effect of over 45% in size. As to conditions: NB1643 neuroblastoma cell viability; series mostly up to 45.9 µM. In a few lines:
as §3

A short description of experiment [14]: qHTS of pediatric cancer cell lines to identify multiple opportunities for drug repurposing: Confirmatory screen for A673 cells (AID 1347110). Note: potency is the fitted concentration of half-maximal effect; nearly all actives have a fitted effect of over 65% in size. The conditions noted are these: A673 Ewing sarcoma cell viability; series mostly up to 45.9 µM. The procedure, abridged:
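A673 cells seeded at 500-1,000 cells/well, rested 5 h, then dosed; primary MIPE 11-point (0.78 nM to 46 µM), NPC (0.59 nM to 46 µM); confirmatory 11-point. CellTiter-Glo luminescence after 48 h.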

A short description of experiment [15]: qHTS of pediatric cancer cell lines to identify multiple opportunities for drug repurposing: Confirmatory screen for SK-N-MC cells (AID 1347111).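 Note: potency is the fitted concentration of half-maximal effect; cells exposed to compound for 48 h before the readout; nearly all actives have a fitted effect of over 70% in size.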 The conditions noted are these: SK-N-MC cell viability. The procedure, abridged: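 SK-N-MC cells at 500-1,000 cells/well in growth media were pre-incubated 5 h, then exposed to compounds at 11-point dilutions for 48 h at 37 degrees C, 5% CO2. Viability was read as CellTiter-Glo luminescence.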

Experiment [16] can be described thus: qHTS of pediatric cancer cell lines to identify multiple opportunities for drug repurposing: Confirmatory screen for BT-12 cells (AID 1347112). Note: potency is the fitted concentration of half-maximal effect; nearly all actives have a fitted effect of over 55% in size. As to conditions: BT-12 rhabdoid tumor cells, viability; series mostly up to 45.9 µM. The procedure, abridged:
as §3

A short description of experiment [17]: qHTS of pediatric cancer cell lines to identify multiple opportunities for drug repurposing: Confirmatory screen for LAN-5 cells (AID 1347113). Note: potency is the fitted concentration of half-maximal effect; nearly all actives have a fitted effect of over 65% in size. As to conditions: LAN-5 neuroblastoma cell viability; series mostly up to 45.9 µM. The procedure, abridged:
as §3

Experiment [18] can be described thus: qHTS of pediatric cancer cell lines to identify multiple opportunities for drug repurposing: Confirmatory screen for DAOY cells (AID 1347114). The conditions noted are these: DAOY medulloblastoma cells viability, cytotoxicity qHTS; series mostly up to 45.9 µM. The procedure, abridged:
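Viability measured as metabolically active cells via CellTiter-Glo luminescence following 48 hours of compound exposure, 11-point dilutions in confirmatory testing. 500-1,000 cells/well plated 5 hours before dosing; controls were DMSO and 2.3 µM bortezomib.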

Experiment [19] can be described thus: qHTS of pediatric cancer cell lines to identify multiple opportunities for drug repurposing: Confirmatory screen for NB-EBc1 cells (AID 1347115). Note: potency is the fitted concentration of half-maximal effect; nearly all actives have a fitted effect of over 45% in size. As to conditions: NB-EBc1 neuroblastoma cells, viability (cytotoxicity); series mostly up to 45.9 µM. In a few lines:
as §3

For the molecule `CCCN(CCC)CCc1cccc2c1CC(=O)N2`, the Potency result in [1], in experiment [2], in experiment [3], in [4], in [5] and in experiment [6] was “inactive” throughout. In addition, the Potency entry in [7], in experiment [9] and in [10] was “inactive” in each case. For the same molecule, the molecule was called inactive in [8].

Turning to `CCc1cccc(N(C)C(N)=Nc2cccc3ccccc23)c1`, the Potency in experiment [11] was 18800 nM (active); in experiment [12] it was 15500 nM (active). Also, the Potency result in experiment [2], in [3] and in [9] was “inactive” throughout. The molecule was called inactive in experiment [8].

As to `COc1ccc(CCN(C)CCCC(C#N)(c2cc(OC)c(OC)c(OC)c2)C(C)C)cc1OC` (stereo not drawn), the Potency result in experiment [1], in [2], in [5], in experiment [6] and in [9] was “inactive” each time.

Turning to `CCc1c(C)[nH]c2c1C(=O)C(CN1CCOCC1)CC2` (stereo not drawn), the Potency result in experiment [11], in experiment [2], in [3], in experiment [4], in experiment [5] and in experiment [6] was “inactive” throughout. Also, the Potency entry in experiment [7], in experiment [9] and in [10] was “inactive” each time. Further, in experiment [8], the call was inactive.

Take `Fc1ccc(C(c2ccc(F)cc2)N2CCN(C/C=C/c3ccccc3)CC2)cc1`: the Potency entry in experiment [2], in [5], in [7], in experiment [9] and in [10] was “inactive” in each case. In [12], the Potency is 17400 nM (active).

Consider `C[n+]1cc2c3c(ccc2c2ccc4cc5c(cc4c21)OCO5)OCO3`, for which the Potency in [1] is 1500 nM (active); in experiment [2], 1160 nM (active); in [3], 1160 nM (active); in experiment [4], 1690 nM (active); in experiment [5], 2060 nM (active); in experiment [6], 1840 nM (active). Also, the Potency was 2310 nM (active) in experiment [7]; 2590 nM (active) in experiment [9]; 2590 nM (active) in experiment [10]; 1020 nM (active) in experiment [13]; 1150 nM (active) in experiment [14]; 1290 nM (active) in [15]. Besides, the Potency was 3230 nM (active) in experiment [16], 811 nM (active) in experiment [17], 2290 nM (active) in experiment [18] and 3230 nM (active) in [19].

Regarding `CO[C@@]1(NC(=O)CSCC#N)C(=O)N2C(C(=O)O)=C(CSc3nnnn3C)CS[C@@H]21`, the Potency result in [11], in [2], in [4], in experiment [5], in experiment [12] and in experiment [6] was “inactive” each time. Besides, the Potency entry in experiment [7], in experiment [9] and in experiment [10] was “inactive” in each case. Moreover, the result in experiment [8] was inactive.

As for `O=C(O)CN(CCN(CC(=O)O)CC(=O)O)CCN(CC(=O)O)CC(=O)O`, the Potency entry in [1], in experiment [2], in [4], in [5], in [12] and in experiment [6] was “inactive” throughout. In addition, the Potency entry in experiment [7], in experiment [9] and in [10] was “inactive” in each case. In experiment [8], the outcome was inactive.
